{"source": "PubChem BioAssay (NCI)", "note": "About 83,000 compounds went through this panel and 20% of them were active in at least one assay; those are over-represented in the sample as a whole.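 Results are percent growth after 48 hours of single-concentration exposure. 100 means growth as in untreated cells, lower positive values show inhibition; negative values down to -100 show cell death.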 Activity calls are given as the source filed them."}
{"test_system": "HOP-62 NSCLC", "experiment": "NCI-60 one-dose screen, 48 h (100 = growth as untreated, 0 = no growth, -100 = all killed)", "details": "10 µM unless noted", "experimental": "Growth inhibition of the HOP-62 human Non-Small Cell Lung tumor cell line is measured as a screen for anti-cancer activity. Cells are grown in 96 well plates and exposed to the test compound for 48 hours. Compounds are tested at a single concentration, which is 10^-5 M for most compounds. The reported endpoint is percent growth (GI% or GIPRCNT), where numbers from 0 - 100% represent growth inhibition, and numbers from -100% - 0 represent cell death. For example, a value of 40 represents 60% growth inhibition. A value of 0 means no net growth occurred over the course of the experiment. A value of -40 indicates 40% of cells at the beginning of the experiment died by the end of the experiment. A value of -100 means all cells are dead at the end of the experiment.\nNCI-60 Human Tumor Cell Lines Screen was performed using the standard one-dose NCI protocol, which is described in more detail at https://dtp.cancer.gov/discovery_development/nci-60/default.htm.\nCompounds with GIPRCNT values below 10 were considered active. Activity score was based on GIPRCNT using the following formula: […]\nScore is 0 for GIPRCNT values of 100 or above, 50 for GIPRCNT values of 0, and 100 for GIPRCNT values of -100."}
{"smiles": "COc1cc(CNCCN2C(=O)c3ccc4c5c(ccc(c35)C2=O)C(=O)N(CCNCc2cc(OC)c(OC)c(OC)c2)C4=O)cc(OC)c1OC", "growth": "-78% (active)"}
{"smiles": "COC(=O)[C@@]12CC[C@@H](C)[C@]3(C[C@@H](c4ccoc4)OC3=O)[C@H]1CC[C@@H]1O[C@@]12C", "growth": "94.2% (inactive)"}
{"smiles": "COC(=O)c1c2c(c(C)[n+]([O-])c1C)C(=O)C=C(NCc1cccc(Cl)c1)C2=O", "growth": "-19.8% (active)"}
{"smiles": "Cc1nc2cc(Nc3nc(Nc4ccc(F)cc4)nc(-c4ccc(Cl)cc4)n3)ccc2n1Cc1ccccc1", "growth": "80.6% (inactive)"}
{"smiles": "CN1CCN(C(=O)OCCOCCOC(=O)N2CCN(C)CC2)CC1", "growth": "106% (inactive)"}
{"smiles": "Cc1nc2cc(Nc3nc(N4CCCCC4)nc(N4CCOCC4)n3)ccc2n1Cc1ccccc1", "growth": "44.5% (inactive)"}
{"smiles": "O=c1oc2ccccc2cc1-c1csc(N=Nc2c(O)[nH]c3ccc(Br)cc23)n1", "growth": "104% (inactive)"}
{"smiles": "CCCC1=NNC(=O)C1", "growth": "99% (inactive)"}
{"smiles": "NC(=O)c1cc(Cl)ccc1NC(=O)COc1ccccc1", "growth": "46.7% (inactive)"}
{"smiles": "COc1cc(/C=C2\\C(=O)Nc3ccccc32)cc(OC)c1O", "growth": "64.4% (inactive)"}
{"smiles": "COc1nc2c(cc1S(=O)(=O)c1ccccc1)CCc1c-2cnn1-c1ccccc1", "growth": "81.3% (inactive)"}
{"smiles": "CCCOC(=O)c1ccc2c(c1)[N+](=O)C(C(=O)c1ccccc1)=C(C(F)(F)F)[N+]2=O", "growth": "-96.5% (active)"}
{"smiles": "O=C(Nc1nc2ccccc2[nH]1)C(=O)Nc1nc2ccccc2[nH]1", "growth": "98.6% (inactive)"}
{"smiles": "Cc1ccccc1-c1cc(-c2ccc(Br)s2)[nH]c(=O)c1C#N", "growth": "104% (inactive)"}
{"smiles": "Cl.Fc1c[c-]c(-c2ccccn2)c(F)c1.[Pt].c1ccc([PH+](CC[PH+](c2ccccc2)c2ccccc2)c2ccccc2)cc1", "growth": "-65.8% (active)"}
{"smiles": "CCCCc1ccc(NC(=O)C(F)(F)F)cc1", "growth": "102% (inactive)"}
{"smiles": "COc1c(Cl)ccc2c(-c3nc4cc(Cl)c(F)cc4s3)cc(=O)oc12", "growth": "86.6% (inactive)"}
{"smiles": "CCCCc1ccc(C(O)(CCN2CC3CCC(CC3)C2)c2ccccc2)cc1", "note": "(stereo not given)", "growth": "106% (inactive)"}
{"smiles": "CCCCC(O)Cn1ncc(C(=O)OCC)c1NC(=O)NCc1ccccc1C(F)(F)F", "note": "(stereo not given)", "growth": "93.4% (inactive)"}
{"smiles": "CNc1ccc(Br)cc1-c1n[nH]c(=O)[nH]c1=O", "growth": "105% (inactive)"}
{"smiles": "CCCCCCCCCCCC(=O)[O][Sn]([CH2]CCC)([CH2]CCC)[CH2]CCC", "growth": "-94.9% (active)"}
{"smiles": "COc1ccc(/C=C2\\Oc3cc(C)c(Cl)cc3C2=O)cc1OC", "growth": "111% (inactive)"}
{"smiles": "CCOC(=O)c1cnn(CC(O)c2ccc(F)cc2)c1NC(=O)Nc1ccccc1F", "note": "(stereo not given)", "growth": "101% (inactive)"}
{"smiles": "O=C(CCCCCCC(=O)Nc1ccc2c(c1)/C(=C/c1ccc[nH]1)C(=O)N2)NO", "growth": "14% (inactive)"}
{"smiles": "O=C1C(Cl)=C(NCCCN2CCOCC2)C(=O)c2ccccc21", "growth": "120% (inactive)"}
{"smiles": "O=[N+]([O-])c1cc2c(cc1Br)C1C(C3C2C(Cl)(Cl)C(Cl)=C(Cl)C3(Cl)Cl)C(Cl)(Cl)C(Cl)=C(Cl)C1(Cl)Cl", "note": "(stereo not given)", "growth": "92.2% (inactive)"}
{"smiles": "O=[N+]([O-])c1ccc2nc(N/N=C/c3ccc(O)cc3)sc2c1", "growth": "68.7% (inactive)"}
{"smiles": "COc1ccc(/C=C/C(=O)N2CCC(O)CC2)cc1OC1CCCC1", "growth": "95.1% (inactive)"}
{"smiles": "O=C1CC(c2ccsc2)c2snc(-c3ccc(Cl)cc3)c2N1", "note": "(stereo not given)", "growth": "37.2% (inactive)"}
{"smiles": "Oc1ccccc1/C=N/Nc1nc2ccccc2s1", "growth": "49.2% (inactive)"}
{"smiles": "COc1ccc(-c2cc(=O)oc3c4c(ccc23)OCN(Cc2ccc(F)cc2)C4)cc1", "growth": "80% (inactive)"}
{"smiles": "O=C(O)CCN1CCN(c2cccc(Cl)c2)CC1", "growth": "97% (inactive)"}
{"smiles": "COc1ccc(-c2nn(-c3ccc(NC(=O)c4ccc(Cl)c(Cl)c4)cc3)cc2-c2ccncc2)cc1Cl", "growth": "6.02% (active)"}
{"smiles": "O=C1C(N2CCOCC2)=Cc2cccc3cccc1c23", "growth": "89% (inactive)"}
{"smiles": "CCCCCCCC/C=C\\CCCCCCCCOc1cccc(CC(=O)NCC[N+]2(C)CCCCC2)c1", "growth": "67% (inactive)"}
{"smiles": "COc1ccc(OC)c(/C=C2\\Oc3cc(O)ccc3C2=O)c1", "growth": "101% (inactive)"}
{"smiles": "O=C1/C(=C/c2ccc(Cl)cc2)CN(Cc2cn(CCCNc3ccnc4cc(Cl)ccc34)nn2)C/C1=C\\c1ccc(Cl)cc1", "growth": "-69.4% (active)"}
{"smiles": "Brc1ccccc1Nc1ccc2nnc(-c3ccncc3)n2n1", "growth": "95.1% (inactive)"}
{"smiles": "CN1CCN(C)c2cncc(Br)c2C1=O", "growth": "110% (inactive)"}
{"smiles": "COc1ccc(-c2nc(Nc3ccc(F)cc3)nc(Nc3ccc4c(c3)nc(C)n4Cc3ccccc3)n2)cc1", "growth": "53.3% (inactive)"}
